The values below come from PubChem BioAssay.

Structures are written as SMILES. Several values for one entry are separate records, joined by “and”; a condition that tells them apart may be missing. Identical values can stand only once. Activity calls are given as the source filed them. Unless noted, how the calls were made is not given here.

Assay [1] can be described thus: compounds binding Alexa647 anti-His antibody – biochemical, small-molecule microarray, 635 nm fluorescence, artefact control for SMM control protein annotation, primary screen (AID 1128).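 Further: score merges feature fluorescence with signal-to-noise for each printed compound spot.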 The settings on record: higher = more signal.
Assay [2] relates to Human papillomavirus type 1a E7 protein (residues 1-88). The experiment in a line: HPV1a E7 small-molecule binders, primary screen, biochemical, small-molecule microarray, residues 1-88, 635 nm (AID 1129). The conditions noted are these: small-molecule microarray binding, fluorescence 635 nm; higher = more signal.
The target of assay [3] is Focal adhesion kinase 1 (Homo sapiens) (UniProt Q05397). The experiment in a line: PTK2 protein binding on printed compound slides – biochemical, small-molecule microarray, 635/667 nm fluorescence, BSA, DTT, primary screen (AID 1130).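 Further: composite of spot emission at 667 nm and signal to noise over triplicate slides.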 The conditions noted are these: 635 nm fluorescence, higher = more signal.
In assay [4] the test system is Fibrinogen (Alexa647-labelled). The experiment in a line: Alexa647-fibrinogen binding to printed small molecules – biochemical, small-molecule microarray, 635/667 nm fluorescence, artefact control for SMM control-protein annotation, profiling panel (AID 1131).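 Further: z-score merges 667 nm fluorescence with per-spot signal-to-noise over triplicate slides.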 The settings on record: fibrinogen-A647 binding fluorescence, higher = more signal.
Assay [5] concerns the target Follistatin (Homo sapiens) (UniProt P19883). The experiment in a line: FST protein binding to printed compounds – biochemical, small-molecule microarray, 635/667 nm fluorescence, primary screen (AID 1132). The settings on record: 635 nm fluorescence, higher = more signal.
Assay [6] deals with Fibroblast growth factor 2 (Homo sapiens) (UniProt P09038). The experiment in a line: basic fibroblast growth factor binding to printed compounds – biochemical, small-molecule microarray, 635/667 nm fluorescence, primary screen (AID 1133). The conditions noted are these: FGF2, fluorescence 635/667, higher = more signal.
Assay [7] in a line: JC-1 mitochondrial potential readout, lung cancer cells – cell-based, A549, JC-1 fluorescence, basal, 24 h, 100 nL, profiling panel (AID 1138).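 Further: A549 lung adenocarcinoma cells under basal conditions with no added stimulus; test concentration not given here.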 The settings on record: higher = more signal.
The subject of the next assay is Lefty1. In words: Lefty1 protein binding to printed compounds – biochemical, small-molecule microarray, 635/667 nm fluorescence, primary screen (AID 1139). The settings on record: fluorescence 635/667, higher = more signal.
In assay [8] the test system is wheat germ agglutinin (Triticum aestivum), Alexa647-labelled. In words: Alexa647-WGA lectin binding to printed small molecules – biochemical, small-molecule microarray, 635/667 nm fluorescence, artefact control for SMM control-protein annotation, profiling panel (AID 1140).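 Further: score merges 667 nm feature emission with signal to noise over triplicate slides.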 The settings on record: WGA-A647 binding, 635 nm fluorescence, higher = more signal.
Assay [9] addresses Luciferin 4-monooxygenase (Photinus pyralis) (UniProt P08659). The experiment in a line: inhibition of purified Photinus pyralis luciferase – biochemical, luminescence, purified enzyme, 2006 set, primary screen (AID 1141).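 Further: cell-free assay with purified firefly luciferase at 100 ng per well in PBS; test concentration not given here.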 The settings on record: purified firefly luciferase, SteadyGlo luminescence, 30 min; higher = more signal, called active from +8 up or from −8 down.
For assay [10], the system named is Wnt5a (protein binding on small-molecule microarray). The experiment in a line: small molecules binding Wnt5a protein – biophysical, small-molecule microarray, 635/667 nm fluorescence, primary screen (AID 1142).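 Further: fluorescence read at 667 nm with signal to noise per printed feature.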 The settings on record: 635 nm fluorescence, higher = more signal.
Assay [11] in a line: ATP-based viability of Huh7 replicon cells – cell-based, CellTiter-Glo luminescence, basal, 48 h, cytotoxicity control for HCV replication inhibitor project, primary screen (AID 1143).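 Further: Huh7 hepatoma cells carrying a hepatitis C replication reporter with no stimulus; test concentration not given here.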 The settings on record: higher = more signal, called active from +8 up or from −8 down. Background: In antiviral work, replicon cells carry a viral genome segment that copies itself.
Assay [12] in a line: Pseudomonas biofilm growth suppression – PAO1 strain, BacTiter-Glo luminescence, LB-PBS, primary screen (AID 1144). The conditions noted are these: P. aeruginosa PAO1 biofilm, 12 h, higher = more signal.
Assay [13] in a line: basal CRE-LacZ reporter activity in PC12 – cell-based, unstimulated, primary screen (AID 1145). The settings on record: no forskolin, luminescence, 4.5 h, higher = more signal, called active from +8 up or from −8 down.
The nature of assay [14]: forskolin-driven CRE-LacZ activity in PC12 – cell-based, CRE-LacZ reporter, forskolin-stimulated, primary screen (AID 1146).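 Further: PC12 cells with 6xCRE LacZ reporter stimulated by forskolin 10 µM; beta-galactosidase reporter signal reflecting CREB driven transcription.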 The conditions noted are these: luminescence, 4.5 h, higher = more signal, called active from +8 up or from −8 down.
Assay [15] deals with Streptavidin (Streptomyces avidinii) (UniProt P22629). In words: compounds binding control protein streptavidin – biophysical, small-molecule microarray, 635/667 nm fluorescence, artefact control for SMM compound annotation, primary screen (AID 1147).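 Further: signal reflects streptavidin binding to arrayed compounds as a control protein.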 The settings on record: higher = more signal.
The nature of assay [16]: probe aInhba binding on compound microarray – biochemical, small-molecule microarray, 635/667 nm fluorescence, primary screen (AID 1148).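 Further: score merges 667nm spot fluorescence with signal-to-noise for antibody binding to printed compounds.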 The settings on record: higher = more signal.
Assay [17] concerns the target Torsin-1A (Homo sapiens) (UniProt O14656). The experiment in a line: TOR1A wild-type binding on microarray – cell lysate, small-molecule microarray, lysate, 635/667 nm, primary screen (AID 1149). The conditions noted are these: COS7 hTOR1A-WT lysate, 635 nm fluorescence, higher = more signal.
Assay [18] has the same target. In words: torsin A mutant lysate binding on microarrays – cell lysate, small-molecule microarray, COS7 lysate, 635/667 nm fluorescence, primary screen (AID 1150).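 Further: score pools 667 nm emission and signal to noise measuring lysate protein binding.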 The settings on record: COS7 hTOR1A mutant lysate, 635 nm fluorescence, higher = more signal.
In assay [19] the test system is Sonic hedgehog protein (Shh). In words: Sonic hedgehog microarray binding compounds – biochemical, small-molecule microarray, 635/667 nm fluorescence, primary screen (AID 1151).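 Further: Shh protein binding to compounds spotted on small-molecule microarray slides; score combines spot fluorescence intensity with signal-to-noise across triplicate slides.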 The settings on record: 635 nm fluorescence, higher = more signal.

Luciferin 4-monooxygenase (Photinus pyralis), sequence (P08659 whole entry, looked up): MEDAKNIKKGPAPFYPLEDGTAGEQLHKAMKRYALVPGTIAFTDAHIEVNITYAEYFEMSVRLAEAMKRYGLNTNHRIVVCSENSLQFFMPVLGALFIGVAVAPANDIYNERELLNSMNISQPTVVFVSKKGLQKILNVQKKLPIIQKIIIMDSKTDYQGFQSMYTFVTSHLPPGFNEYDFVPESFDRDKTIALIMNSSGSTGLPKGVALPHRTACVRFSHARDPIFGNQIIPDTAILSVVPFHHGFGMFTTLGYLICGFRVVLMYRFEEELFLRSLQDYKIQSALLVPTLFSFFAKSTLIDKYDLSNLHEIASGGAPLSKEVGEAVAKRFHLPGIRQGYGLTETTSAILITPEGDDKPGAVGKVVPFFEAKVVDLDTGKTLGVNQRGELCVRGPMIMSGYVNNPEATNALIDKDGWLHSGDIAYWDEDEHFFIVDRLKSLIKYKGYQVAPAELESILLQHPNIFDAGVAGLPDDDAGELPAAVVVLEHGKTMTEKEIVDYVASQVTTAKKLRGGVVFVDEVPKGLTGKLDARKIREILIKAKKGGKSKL
Follistatin (Homo sapiens), sequence (P19883 whole entry, looked up): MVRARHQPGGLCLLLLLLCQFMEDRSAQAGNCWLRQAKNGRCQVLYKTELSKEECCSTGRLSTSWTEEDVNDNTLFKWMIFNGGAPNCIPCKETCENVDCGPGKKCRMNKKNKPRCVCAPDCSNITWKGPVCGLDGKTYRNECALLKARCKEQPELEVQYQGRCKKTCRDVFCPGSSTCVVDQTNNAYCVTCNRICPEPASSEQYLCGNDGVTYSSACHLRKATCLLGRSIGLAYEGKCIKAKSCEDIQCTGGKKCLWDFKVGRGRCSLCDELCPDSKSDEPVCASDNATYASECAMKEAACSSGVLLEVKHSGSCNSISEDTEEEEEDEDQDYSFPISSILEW
Torsin-1A (Homo sapiens), sequence (O14656 whole entry, looked up): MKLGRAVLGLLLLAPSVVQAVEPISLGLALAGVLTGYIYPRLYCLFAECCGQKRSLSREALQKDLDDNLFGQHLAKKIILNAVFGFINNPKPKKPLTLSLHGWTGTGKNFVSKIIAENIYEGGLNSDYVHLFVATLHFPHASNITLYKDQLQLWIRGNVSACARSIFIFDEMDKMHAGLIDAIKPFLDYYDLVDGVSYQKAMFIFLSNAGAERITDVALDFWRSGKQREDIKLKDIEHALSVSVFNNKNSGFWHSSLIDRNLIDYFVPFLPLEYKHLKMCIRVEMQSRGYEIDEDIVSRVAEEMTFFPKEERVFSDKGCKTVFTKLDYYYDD
Fibroblast growth factor 2 (Homo sapiens), sequence (P09038 whole entry, looked up): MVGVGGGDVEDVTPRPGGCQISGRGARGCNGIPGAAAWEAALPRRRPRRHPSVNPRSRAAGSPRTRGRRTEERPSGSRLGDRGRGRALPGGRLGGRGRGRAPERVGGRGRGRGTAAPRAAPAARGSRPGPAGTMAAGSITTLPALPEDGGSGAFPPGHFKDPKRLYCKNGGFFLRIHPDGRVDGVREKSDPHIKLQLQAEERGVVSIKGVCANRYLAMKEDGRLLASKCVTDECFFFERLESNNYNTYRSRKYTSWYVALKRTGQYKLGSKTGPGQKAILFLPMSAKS
Streptavidin (Streptomyces avidinii), sequence (P22629 whole entry, looked up): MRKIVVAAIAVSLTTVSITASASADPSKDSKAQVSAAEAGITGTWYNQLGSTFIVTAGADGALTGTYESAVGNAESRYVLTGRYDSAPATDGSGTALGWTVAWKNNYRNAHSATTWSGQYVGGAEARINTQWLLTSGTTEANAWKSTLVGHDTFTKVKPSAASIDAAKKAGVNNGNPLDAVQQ
Focal adhesion kinase 1 (Homo sapiens), sequence (Q05397 whole entry, looked up): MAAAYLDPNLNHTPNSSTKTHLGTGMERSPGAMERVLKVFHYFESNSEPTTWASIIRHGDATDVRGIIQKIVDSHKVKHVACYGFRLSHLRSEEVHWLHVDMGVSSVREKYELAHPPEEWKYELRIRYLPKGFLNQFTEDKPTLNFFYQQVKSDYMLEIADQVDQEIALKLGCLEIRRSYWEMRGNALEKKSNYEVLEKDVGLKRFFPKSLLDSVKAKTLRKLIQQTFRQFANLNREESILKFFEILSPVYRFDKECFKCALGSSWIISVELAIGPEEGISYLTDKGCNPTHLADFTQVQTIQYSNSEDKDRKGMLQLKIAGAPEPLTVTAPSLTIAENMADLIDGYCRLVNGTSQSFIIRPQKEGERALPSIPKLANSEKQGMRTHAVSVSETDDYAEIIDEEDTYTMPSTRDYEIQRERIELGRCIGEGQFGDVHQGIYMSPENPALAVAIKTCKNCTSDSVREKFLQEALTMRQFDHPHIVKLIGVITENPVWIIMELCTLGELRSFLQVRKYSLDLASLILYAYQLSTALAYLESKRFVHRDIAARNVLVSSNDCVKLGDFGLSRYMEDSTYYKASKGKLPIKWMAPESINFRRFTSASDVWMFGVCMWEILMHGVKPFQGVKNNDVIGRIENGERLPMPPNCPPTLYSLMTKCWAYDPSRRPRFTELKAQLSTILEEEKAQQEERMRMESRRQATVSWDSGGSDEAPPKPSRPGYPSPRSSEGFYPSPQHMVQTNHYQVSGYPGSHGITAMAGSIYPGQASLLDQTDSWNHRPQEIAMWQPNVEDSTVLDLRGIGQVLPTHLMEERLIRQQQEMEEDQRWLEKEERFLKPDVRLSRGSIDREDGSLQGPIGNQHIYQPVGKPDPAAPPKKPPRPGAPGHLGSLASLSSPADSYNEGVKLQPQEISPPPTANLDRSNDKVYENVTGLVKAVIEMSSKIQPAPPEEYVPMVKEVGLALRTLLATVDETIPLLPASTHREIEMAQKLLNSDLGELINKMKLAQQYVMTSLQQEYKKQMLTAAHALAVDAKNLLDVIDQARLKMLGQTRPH

For `CCCNC(=O)OC[C@H]1O[C@H](CCON=C(C)CCC(=O)OC[C@H]2O[C@H](C#Cc3ccccc3)C=C[C@@H]2Oc2ccc(C)cc2)C=C[C@@H]1Oc1ccc(OC)cc1`, the composite z-score in assay [1] is 0.0888; in assay [2], -0.216; in assay [3], -0.17; in [4], -0.185; in assay [5], -0.437; in [6] it was -0.251. The composite z-score in the assay with Lefty1 is 0.0233; in assay [8] it was -0.26; in assay [10], -0.284; in assay [15], 1.07; in [16] it was -0.103; with Torsin-1A (Homo sapiens) [17], -0.474. The composite z-score in the assay with Torsin-1A (Homo sapiens) [18] was -0.352; in assay [19] it was 0.0277. In addition, the z-score in assay [7] was -0.611; in assay [9], 1.41 (inactive); in [11], -0.538 (inactive); in assay [12], -0.145 (inactive); in [13], -0.729 (inactive); in assay [14], 0.872 (inactive).
In the case of `CCN1C(=O)[C@H]2[C@H]3[C@H](O)[C@H](O)CC(=NOC)[C@@H]3CC[C@H]2C1=O`, the composite z-score was -0.121 in assay [1]; -0.805 in assay [2]; -0.384 in assay [3]; 0.245 in assay [4]; 0.0723 in assay [5]; -0.0102 in assay [6]. For the same molecule, the composite z-score in the assay with Lefty1 is 0.164; in [8], 0.299; in assay [10], -0.254; in assay [15], -0.125; in assay [16], -0.0762; in the assay with Torsin-1A (Homo sapiens) [17], -0.477. Besides, the composite z-score in the assay with Torsin-1A (Homo sapiens) [18] is -0.115; in assay [19] it was -0.13. For the same molecule, the z-score in assay [7] was 1.16; in assay [9], -0.554 (inactive); in assay [11], 0.359 (inactive); in assay [12] it was -1.16 (inactive); in assay [13], -1.12 (inactive); in [14] it was -0.154 (inactive).
As for `CC(C)CON=C1C[C@@H](O)[C@@H](O)[C@@H]2[C@@H]3C(=O)N(c4cccc(Oc5ccccc5)c4)C(=O)[C@@H]3CC[C@H]12`, the composite z-score in [1] was 0.348; in [2] it was 0.347; in assay [3] it was -0.195; in assay [4], 0.202; in assay [5], 0.39; in [6] it was 0.397. The composite z-score was 0.349 in the assay with Lefty1; 0.196 in [8]; 0.738 in assay [10]; 0.804 in assay [15]; -0.102 in [16]; -0.243 in the assay with Torsin-1A (Homo sapiens) [17]. For the same molecule, the composite z-score with Torsin-1A (Homo sapiens) [18] was 0.22; in assay [19] it was 0.697. For the same molecule, the z-score was 0.0506 in assay [7]; 0.527 (inactive) in assay [9]; -0.158 (inactive) in assay [11]; 0.198 (inactive) in assay [12]; -0.292 (inactive) in assay [13]; 0.235 (inactive) in assay [14].
On to `C=C[C@@H](C)[C@H](O)c1ccc(O)c2ccccc12`, for which the composite z-score in assay [1] was -0.181 and 1.87; in assay [2], -0.7 and -1.54; in assay [3], 0.825 and -0.491; in assay [4], 0.837 and -0.449; in assay [5], 1.31 and 0.663; in assay [6], 1.14 and 0.0819. Moreover, the composite z-score in the assay with Lefty1 was 0.948 and -0.871; in assay [8], 0.0825 and -0.52; in assay [10], -0.419 and -0.647; in assay [15] it was -0.984 and -0.766; in [16], -0.224 and -0.233; with Torsin-1A (Homo sapiens) [17], -0.595 and -0.309. Moreover, the composite z-score in the assay with Torsin-1A (Homo sapiens) [18] is -0.518 and -0.45; in [19], 1.96 and 0.17. Moreover, the z-score is -0.832 and -0.689 in assay [7]; 0.546 (inactive) and 0.338 (inactive) in [9]; -2.11 (inactive) and 0.366 (inactive) in [11]; -0.14 (inactive) and -0.671 (inactive) in assay [12]; 0.441 (inactive) and -0.272 (inactive) in [13]; -0.349 (inactive) and 0.556 (inactive) in [14].
